# CIT2 TOR yeast: alters CIT2-GFP fluorescence in TOR pathway yeast screen; GFP response vs DMSO, % at 10 µM; actives 0.065% (n = 320,000); S. cerevisiae CIT2-GFP strain, flow cytometry, 3 h; 100 means same as DMSO wells;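 active = GFP response relative to DMSO above a set limit, near the screen mean plus 3 SD, cut at about 150% in these data; inconclusive = Fewer than 70 cells measured for a yeast strain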;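 also: ratio of well median GFP fluorescence to mean of DMSO wells on the plate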
# RPL19A TOR yeast: yeast TOR pathway RPL19A-GFP modulation; actives 0.3% (n = 330,000); percent response vs DMSO, % at 10 µM; S. cerevisiae RPL19A-GFP strain, flow cytometry, 3 h; active compounds read low;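 active = percent response vs DMSO below 50%; inconclusive = fewer than 70 events counted for the yeast strain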;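 also: median channel GFP fluorescence of the barcoded RPL19A-GFP strain; ratio of sample median GFP to plate DMSO average so 100% = DMSO; lower means less RPL19A-GFP as with rapamycin TOR inhibition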
# Pemphigus Ab inh: inhibitors of pemphigus antibody binding to human desmoglein-3. binding (percent of control), % at 10 µM. DSG3-coupled beads, scFv-anti-DSG3-GFP binding, flow cytometry; active compounds read low. actives 0.48% (n = 310,000). AID 588358. P32926;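 active = binding more than 3 SD below its plate's average and above zero; inconclusive = below that plate limit but binding exactly zero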;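 also: hits lower antibody fragment binding to DSG3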
# AGP1-GFP MLPCN: yeast TOR pathway AGP1-GFP modulation; S. cerevisiae AGP1-GFP multiplex flow cytometry, 3 h; GFP as percent of DMSO wells; GFP response vs DMSO, % at 10 µM; actives 0.02% (n = 320,000);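 active = GFP response relative to DMSO above a set limit, near screen average plus 3 SD, cut at about 150% in these data; inconclusive = fewer than 70 cells counted for the yeast strain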;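 also: median GFP channel fluorescence of the gated AGP1 strain per well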
# MEP2 TOR yeast: modulators of TOR pathway MEP2-GFP in S. cerevisiae. S. cerevisiae MEP2-GFP strain, flow cytometry GFP, 3 h; 100% = DMSO control level. GFP response vs DMSO, % at 10 µM. actives 0.51% (n = 330,000). AID 2016;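 active = GFP response versus DMSO above a set limit, roughly screen mean plus 3 SD, cut at about 180% in these data; inconclusive = fewer than 70 cells counted for a yeast strain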;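 also: median GFP fluorescence of the barcode-gated MEP2-GFP cells per well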
# LAP4-GFP MLPCN: yeast TOR pathway LAP4-GFP modulation. S. cerevisiae LAP4-GFP multiplex, flow cytometry GFP, 3 h; median GFP as percent of DMSO wells. actives 0.34% (n = 320,000). GFP response vs DMSO, % at 10 µM;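 active = GFP response vs DMSO above a set limit, about the screen mean plus 3 SD, cut at about 150% in these data; inconclusive = under 70 cell events counted for the yeast strain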
# * marks the source's active call; other numbers are inactive results; ? = inconclusive; . = no result shown; + = active, no number; [ ] = dose if it differs, or a comment. A selection: hits, their analogues and other compounds. The true share with any hit is near 1.2%.
SMILES,CIT2 TOR yeast,RPL19A TOR yeast,Pemphigus Ab inh,AGP1-GFP MLPCN,MEP2 TOR yeast,LAP4-GFP MLPCN
O=C(CSc1nc2ccsc2c(=O)n1CC1CCC(C(=O)O)CC1)c1ccc(F)cc1 (configuration not stated),259*,74,109,215*,880*,224*
Cc1ccc(C2(C)NC(=O)N(CC(=O)Nc3ccc4c(c3)OCO4)C2=O)cc1 (configuration not stated),92,94,.,98,95,95
Cc1ccccc1/C=C\c1nc2ccccc2c(=O)[nH]1,93,98,99,89,101,100
COc1ccc(NC(=O)CN2C(=O)N(C)Cc3ccccc32)c(C)c1,95,101,90,101,106,95
O=C(CCCN1C(=O)c2cccc3cccc(c23)C1=O)N1CCN(c2ccccc2)CC1,96,103,47*,98,103,107
COc1cccc(N/N=C(\C#N)S(=O)(=O)C(C)(C)C)c1,88,101,101,95,97,91
COc1ccc(C)cc1S(=O)(=O)N1CCCC(N2CCN(c3ccccc3)CC2)C1 (configuration not stated),.,.,109,.,.,.
CS/C(=N\S(=O)(=O)c1ccccc1)c1ccccc1,92,99,99,102,92,99
CC1=CC(=O)N(c2cccc(C(F)(F)F)c2)C1c1ccc(Cl)cc1 (configuration not stated),96,99,98,106,105,107
COCCCN1C(=O)C2C(C(=O)Nc3cc(C)cc(C)c3)C3C=CC2(O3)C1C(=O)NC1CCCCC1 (configuration not stated),86,63,98,57,217*,88
O=[N+]([O-])c1cc([N+](=O)[O-])c2cc3ccccc3nc2c1,96,101,89,97,105,189*
CN(CC(=O)NCc1ccc(F)cc1)S(=O)(=O)c1cccc2nsnc12,101,96,97,102,99,99
O=C(Nc1cccc(OC(=O)c2cccnc2)c1)c1cccnc1,?,59,119,21,194*[may fluoresce violet],103
CN(C)CCCNC(=S)Nc1ccc(Br)cc1,98,109,.,108,116,102
Cc1ccc(/C=N/NC(=O)c2ccccn2)s1,110,81,94,106,200*,140
COc1ccc(N2CCN(Cc3nc4scc(-c5ccccc5)c4c(=O)[nH]3)CC2)cc1,100,103,49*,100,101,91
CCOc1ccc(/C(O)=C2/C(=O)C(=O)N(c3cc(C)on3)C2c2ccc(C(=O)OC)cc2)cc1 (configuration not stated),88,99,-31*,100,105,108
COc1ccc(C(=O)c2nccc3ccccc23)cc1,105,99,.,77,185*,105
Cc1cc(C)nc(SCC(=O)N/N=C/c2cccc([N+](=O)[O-])c2)n1,102,98,99,104,102,94
Cc1ccccc1Nc1nc(N)nc(COC(=O)c2ccc([N+](=O)[O-])o2)n1,100,103,107,102,97,99
O=C(OCc1cccc([N+](=O)[O-])c1)c1cnccn1,92,82,97,25,175*,91
CCOc1cc(/C=N\NC(=O)c2ccc(C)nc2)ccc1OC(=O)c1ccc(F)cc1,114,103,66*,98,101,82
CC(C)Cn1c(SCC(=O)Nc2ccc3[nH]c(=O)[nH]c3c2)nc2ccccc2c1=O,111,105,99,111,110,107
Cc1cc(C)n(-c2ccc(C(=O)N3CCN(S(=O)(=O)c4ccc(C(C)C)cc4)CC3)cc2)n1,?,93,98,20,221*[may fluoresce violet],77
CCOC(=O)c1[nH]c2ccccc2c1NC(=O)C(CC)CC,83,99,-14*,92,86,85
SMILES,CIT2 TOR yeast,RPL19A TOR yeast,Pemphigus Ab inh,AGP1-GFP MLPCN,MEP2 TOR yeast,LAP4-GFP MLPCN
CCOC(=O)c1ccccc1OC(=O)CS(=O)c1ccccc1[N+](=O)[O-] (configuration not stated),85,94,79,92,93,98
O=C(CN1C(=O)NC2(CCCC2)C1=O)OCc1cc(=O)n2cc(Br)ccc2n1,103,100,65*,106,98,100
Cc1onc(-c2ccccc2Cl)c1C(=O)Nc1cccc2cccnc12,?,16*[may fluoresce violet],110,?,355*[may fluoresce violet],108
C=CCOc1cccc(NC(=O)c2ccccc2SC)c1,104,102,102,94,120,113
COc1ccc(CCNC(=O)COc2cccc(-n3cnnn3)c2)cc1,.,.,69,.,.,.
CC1C(=O)N(Cc2cn(CCC3OCCCO3)nn2)CCS(=O)(=O)N1Cc1ccc(-c2ccc(Cl)cc2)cc1 (configuration not stated),.,.,107,.,.,.
COc1ccccc1N1CCN(C(=O)c2ccc(COc3cccc4c3OC(C)(C)C4)cc2)CC1,93,95,113,96,106,106
O=C(O)CSc1nc2sc3c(c2c(=O)n1-c1ccccc1)CCC3,102,100,95,108,101,97
COc1ccccc1N1CCN(C(=O)c2cc(=O)c3c(C)cc(C)cc3o2)CC1,?,40*[may fluoresce violet],109,?,?,?
Cn1nc(-c2ccc(Cl)cc2)nc2c(=O)n(C)c(=O)nc1-2,62,52,.,105,111,203*
O=C(Nc1ccccc1C(F)(F)F)NC1(C(=O)N2CCOCC2)CCCCC1,.,.,94,.,.,.
C=CCOC(=O)C1=C(C)NC(SCC(N)=O)=C(C#N)C1c1cccs1 (configuration not stated),97,99,18*,96,102,100
COC(=O)c1cc(NC(=O)CC2CCCC2)cc(C(=O)OC)c1,?,27*[may fluoresce violet],120,?,143,67
COc1ccc(NC(=O)c2cccc3c2C(=O)N(C2CCCCC2)C3)cc1,92,95,.,97,99,96
CN1CCN(CCCCOc2ccccc2C=O)CC1,80,103,103,93,104,163*
O=C(/C=C/c1ccco1)NC(=S)NNC(=O)c1ccco1,101,95,60*,91,98,98

# Compound activity: PubChem BioAssay, NMMLSC
